Laboratory results reported in PubChem BioAssay.
Activity calls are given as the source filed them. Unless noted, no rule for the calls is given here.

Legend:
[1] = test system: Wnt5a (protein binding on small-molecule microarray); assay: small molecules binding Wnt5a protein – biophysical, small-molecule microarray, 635/667 nm fluorescence, primary screen (AID 1142); conditions: 635 nm fluorescence, higher = more signal;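 also: fluorescence read at 667 nm with signal to noise per printed feature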
[2] = ATP-based viability of Huh7 replicon cells – cell-based, CellTiter-Glo luminescence, basal, 48 h, cytotoxicity control for HCV replication inhibitor project, primary screen (AID 1143); conditions: higher = more signal, called active from +8 up or from −8 down;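 also: Huh7 hepatoma cells carrying a hepatitis C replication reporter with no stimulus; test concentration not given here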
[3] = Pseudomonas biofilm growth suppression – PAO1 strain, BacTiter-Glo luminescence, LB-PBS, primary screen (AID 1144); conditions: P. aeruginosa PAO1 biofilm, 12 h, higher = more signal
[4] = basal CRE-LacZ reporter activity in PC12 – cell-based, unstimulated, primary screen (AID 1145); conditions: no forskolin, luminescence, 4.5 h, higher = more signal, called active from +8 up or from −8 down
[5] = forskolin-driven CRE-LacZ activity in PC12 – cell-based, CRE-LacZ reporter, forskolin-stimulated, primary screen (AID 1146); conditions: luminescence, 4.5 h, higher = more signal, called active from +8 up or from −8 down;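 also: PC12 cells with 6xCRE LacZ reporter stimulated by forskolin 10 µM; beta-galactosidase reporter signal reflecting CREB driven transcription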
[6] = target: Streptavidin (Streptomyces avidinii) (UniProt P22629); assay: compounds binding control protein streptavidin – biophysical, small-molecule microarray, 635/667 nm fluorescence, artefact control for SMM compound annotation, primary screen (AID 1147); conditions: higher = more signal;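 also: signal reflects streptavidin binding to arrayed compounds as a control protein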
[7] = probe aInhba binding on compound microarray – biochemical, small-molecule microarray, 635/667 nm fluorescence, primary screen (AID 1148); conditions: higher = more signal;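 also: score merges 667nm spot fluorescence with signal-to-noise for antibody binding to printed compounds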
[8] = target: Torsin-1A (Homo sapiens) (UniProt O14656); assay: TOR1A wild-type binding on microarray – cell lysate, small-molecule microarray, lysate, 635/667 nm, primary screen (AID 1149); conditions: COS7 hTOR1A-WT lysate, 635 nm fluorescence, higher = more signal
[9] = target: Torsin-1A (Homo sapiens) (UniProt O14656); assay: torsin A mutant lysate binding on microarrays – cell lysate, small-molecule microarray, COS7 lysate, 635/667 nm fluorescence, primary screen (AID 1150); conditions: COS7 hTOR1A mutant lysate, 635 nm fluorescence, higher = more signal;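 also: score pools 667 nm emission and signal to noise measuring lysate protein binding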
[10] = test system: Sonic hedgehog protein (Shh); assay: Sonic hedgehog microarray binding compounds – biochemical, small-molecule microarray, 635/667 nm fluorescence, primary screen (AID 1151); conditions: 635 nm fluorescence, higher = more signal;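 also: Shh protein binding to compounds spotted on small-molecule microarray slides; score combines spot fluorescence intensity with signal-to-noise across triplicate slides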

Sequence of Streptavidin (Streptomyces avidinii) (P22629 whole entry, looked up): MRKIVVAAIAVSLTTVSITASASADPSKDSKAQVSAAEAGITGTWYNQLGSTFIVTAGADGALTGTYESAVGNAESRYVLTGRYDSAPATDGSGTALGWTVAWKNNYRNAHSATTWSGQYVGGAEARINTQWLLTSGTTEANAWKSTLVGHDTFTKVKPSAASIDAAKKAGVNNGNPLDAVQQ
Sequence of Torsin-1A (Homo sapiens) (O14656 whole entry, looked up): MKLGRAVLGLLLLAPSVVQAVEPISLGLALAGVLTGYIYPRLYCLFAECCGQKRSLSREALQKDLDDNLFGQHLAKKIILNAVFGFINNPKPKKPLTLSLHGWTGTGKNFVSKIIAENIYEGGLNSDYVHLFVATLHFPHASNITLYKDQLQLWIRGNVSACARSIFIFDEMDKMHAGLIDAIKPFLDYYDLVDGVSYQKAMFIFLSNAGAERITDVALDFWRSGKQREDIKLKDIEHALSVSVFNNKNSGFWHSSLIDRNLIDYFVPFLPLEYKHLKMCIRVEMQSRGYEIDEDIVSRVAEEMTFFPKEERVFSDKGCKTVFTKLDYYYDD

Compound	composite z-score [1]	z-score [2]	z-score [3]	z-score [4]	z-score [5]	composite z-score [6]	composite z-score [7]	composite z-score [8]	composite z-score [9]	composite z-score [10]
CCOC(=O)C1=CC[C@@H](c2ccccc2)N(S(=O)(=O)c2ccc(C)cc2)[C@H]1c1cccc(OC)c1	-0.134	-2.97 (inactive)	0.966 (inactive)	-0.424 (inactive)	0.576 (inactive)	0.717	0.135	0.4	0.314	-0.176
C#C[C@@H](CC)O[Si](C#CCCCC#N)(C(C)C)C(C)C	0.162	-0.667 (inactive)	0.132 (inactive)	-0.868 (inactive)	4.95 (inactive)	-0.0686	-0.0762	0.491	1.69	0.473
COCC(=C=CC[C@@H](O)c1cccc(OCCO)c1)CCO	0.332	-0.35 (inactive)	0.65 (inactive)	-0.205 (inactive)	0.671 (inactive)	0.105	0.0051	1.96	0.675	1.23
C=CCNC(=O)[C@H]1[C@@H]2C(=O)O[C@@H](c3ccccc3)[C@@H](c3ccccc3)N2[C@@H](c2ccc(OCCO)cc2)[C@]12C(=O)N(C(=O)OCCOC)c1ccc(C#Cc3ccc(OC)cc3)cc12	0.209	-5.38 (inactive)	0.054 (inactive)	-1.43 (inactive)	-0.857 (inactive)	0.51	0.152	0.563	0.86	1.72
C=C(COC)/C(=C/C[C@H](OC(C)=O)c1cccc(OCCO)c1)c1cnc2ccccc2c1	0.484	-0.184 (inactive)	0.167 (inactive)	3.72 (inactive)	0.298 (inactive)	1.46	0.109	1.24	0.583	2.11
COC(=O)[C@@]1(Cc2ccc(F)cc2)[C@H]2c3cc(C(=O)N4CCCC4)n(CC4CC4)c3C[C@H]2CN1C(=O)c1ccccc1	0.0479	-2.61 (inactive)	0.197 (inactive)	0.972 (inactive)	-0.451 (inactive)	1.86	0.74	0.111	1.03	0.377
CC(C)C[C@@H]1NC(=O)CNC(=O)[C@@]23C(=O)N[C@@H](Cc4ccccc4)C2[C@H](C)[C@@]2(C)O[C@H]2C3/C=C/C/C=C\CNC1=O (stereo not given in full)	0.184	0.0431 (inactive)	-0.826 (inactive)	-0.417 (inactive)	0.297 (inactive)	-0.0691	-0.0494	1.09	-0.134	1.5
COc1cc(CO)cc(I)c1O[C@H]1C=C(C(=O)NCCO)C[C@@H](NCC2CCCCC2)[C@@H]1O	-0.042	-0.731 (inactive)	-0.893 (inactive)	-0.0534 (inactive)	-0.269 (inactive)	0.0581	0.0422	-0.549	-0.262	-0.397
O=C1O[C@H](c2ccccc2)[C@H](c2ccccc2)N2[C@H]1[C@@H](C(=O)N1CCCCCCC1)[C@]1(C(=O)Nc3ccc(C#CC4(O)CCCCCC4)cc31)[C@H]2c1ccc(O)cc1	1.19	-3.1 (inactive)	-0.555 (inactive)	-0.168 (inactive)	-0.219 (inactive)	2.76	1.77	1.13	1.49	1.45
C=C(C(=O)CC[C@@H](OC(=O)c1ccccc1-c1ccccc1C(=O)O)c1ccccc1OCCO)C(C)C	0.618	0.182 (inactive)	-0.695 (inactive)	3.64 (inactive)	3.34 (inactive)	-0.344	-0.0529	0.908	0.663	2.3
Cc1c(NC(=O)/C(C#N)=C/c2ccccc2Cl)c(=O)n(-c2ccccc2)n1C	0.27	-2.11 (inactive)	-0.543 (inactive)	-0.321 (inactive)	-1.21 (inactive)	1.73	-0.0195	0.461	0.159	0.0651
